# High-throughput results from PubChem BioAssay.
# MITF inh – MITF inhibitors, primary screen, biochemical, AlphaScreen, human. Microphthalmia-associated transcription factor (Homo sapiens), O75030. AlphaScreen MITF homodimerization, bead proximity signal. inhibition, % at 2.6 µM. hit rate 0.91% among 650,000. AID 1259374, 2018; in the data active = inhibition above about 50%;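 note: 0% = vehicle wells with protein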
# TEAD-YAP block – TEAD-YAP interaction inhibition, primary screen, TEAD-YAP interaction inhibitor project, luminescence, HEK-TIYL cells | inhibition, % at 9.12 µM | TEAD-Gal4/YAP UAS-luciferase luminescence | hit rate 1.4% among 640,000 | AID 1259422, 2018; in the data active = inhibition above about 32%;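 note: 0% = median of test compound wells and 100% = reference inhibitor wells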
# FBW7 act – FBW7 E3 ligase activators, primary screen, biochemical, AlphaScreen, human; AlphaScreen FBW7–phospho-cyclin E peptide binding, activator screen; F-box/WD repeat-containing protein 7 (Homo sapiens), Q969H0; normalized activity (activation), % at 26.1 µM; hit rate 0.13% among 650,000; in the data active = normalized activity above about 1.9%;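 note: purified mutant Fbw7 with reduced substrate affinity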
# GPR151 ag – activators of human GPR151, primary screen, cell-based, PathHunter beta-arrestin, luminescence. PathHunter beta-arrestin GPR151 cells. activation, % at 11.2 µM. hit rate 1% among 650,000. AID 1508602, 2020; in the data active = activation above about 4.9%;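 note: 0% = median of compound wells and 100% = cells with positive control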
# Target sequence (Q8TDV0 whole entry, looked up): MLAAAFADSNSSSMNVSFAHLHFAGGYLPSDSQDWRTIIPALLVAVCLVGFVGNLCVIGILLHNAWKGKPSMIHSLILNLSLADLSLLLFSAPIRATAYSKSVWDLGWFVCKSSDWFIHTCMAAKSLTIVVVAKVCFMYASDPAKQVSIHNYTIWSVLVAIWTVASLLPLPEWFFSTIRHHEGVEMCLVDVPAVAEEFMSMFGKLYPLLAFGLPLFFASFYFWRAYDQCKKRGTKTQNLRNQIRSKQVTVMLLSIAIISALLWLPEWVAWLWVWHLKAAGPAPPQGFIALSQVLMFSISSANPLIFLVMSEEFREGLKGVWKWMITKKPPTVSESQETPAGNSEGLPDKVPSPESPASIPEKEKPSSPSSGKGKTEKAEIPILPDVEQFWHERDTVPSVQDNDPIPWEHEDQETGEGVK
# GPR151 confirm – GPR151 activators, triplicate retest, confirmation, cell-based, PathHunter beta-arrestin, luminescence | shares compounds with GPR151 ag | GPR151 PathHunter beta-arrestin cells, 90 min; % of EA-reagent control over plate median | activation, % at 11.2 µM | 6,700 tested, under 10 active | AID 1508609, 2020;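 active = mean percent activation across replicates above the confirmation screen cutoff of 4.91%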
# GPR119 counter – GPR119 activators in beta-arrestin cells, counter-screen for GPR151 activator project, cell-based, PathHunter beta-arrestin, luminescence, triplicate; shares compounds with GPR151 ag; hit rate 0.3% among 6,700; 90 min; 0 = compound-well median, 100 = enzyme-acceptor control; activation, % at 11.2 µM;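 active = mean percent activation in the counterscreen above 29.09%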;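 note: counterscreen on off-target GPR119 to flag nonselective hits from the GPR151 activator screen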
# An asterisk follows results filed as active; / = no result given; ! = a repeat was not active. Only some compounds are listed: those with a hit (about 3.4% of all), similar ones and a draw of the others.
SMILES,MITF inh,TEAD-YAP block,FBW7 act,GPR151 ag,GPR151 confirm,GPR119 counter
COc1cccc(OC)c1C1=NCC(=O)Nc2c1oc1ccc(Br)cc21,5.4,58.3*,0.0,5.7*,-0.5,-3.8
Cc1ccc2c(c1)CNc1ccccc1O2,5.8,-5.0,0.1,5.2*,0.0,-8.6
CN1/C(=C\P(=S)(C2CCCCC2)N2CCOCC2)C(C)(C)c2ccccc21 (stereo not drawn),-5.5,2.1,0.0,-0.5,/,/
CC(=O)N1CCC2(CC1)OCc1cc(-c3cncc4ccccc34)ccc1O2,12.0,4.7,0.1,0.1,/,/
Cc1ccccc1N1CCN(Cc2ccc([N+](=O)[O-])cc2)CC1,0.5,-2.5,-0.2,0.4,/,/
CCCN1CCC[C@@H]2Cc3[nH]ncc3C[C@H]21,-1.4,-1.4,-0.1,7.8*!,1.1,-7.3
Cc1ccc(C2=NCC(=O)Nc3c2oc2ccccc32)cc1,6.9,15.1,-0.1,0.1,/,/
COC(=O)COc1ccc(C=C2C(=O)NC(=O)NC2=O)cc1,-10.1,-6.4,-0.5,5.2*,-0.4,1.0
O=C(c1cc(-c2ccccc2)on1)N1CCC2(CC1)OCCO2,4.2,-52.1,0.1,-5.1,/,/
CN1CCN(Cc2ccccc2Br)CC1,49.8,-0.1,0.3,5.1*,-0.3,2.5
c1ccc2c(CCN3CCC(c4nc(-c5ccsc5)no4)CC3)c[nH]c2c1,5.1,2.8,-0.1,1.1,/,/
CC(C(=O)NC(=O)NC1CCCCC1)N1CC=C(c2ccccc2)CC1 (stereo not drawn),3.7,3.5,0.0,1.1,/,/
CN1CCC(N(C)c2ccnc3c2c(=O)n(C)c(=O)n3C)CC1,-0.9,1.4,-0.2,4.2,/,/
C[C@@H]1O[C@H](C[N+](C)(C)C)C[C@H]1O,-0.6,4.7,-0.1,5.9*!,0.4,6.3
O=c1[nH]c(=S)[nH]c(O)c1N=Nc1ccc2c(c1)OCCO2,-8.5,-27.5,0.3,-8.8,/,/
C[C@H]1CC[C@@H]2[C@@H](C)[C@H]3[C@H](CC4[C@@H]5CC=C6CC(O[C@@H]7O[C@H](CO)C(O[C@@H]8O[C@@H](C)[C@H](O)[C@@H](O)[C@H]8O)[C@H](O)[C@H]7O[C@@H]7O[C@@H](C)[C@H](O)[C@@H](O)[C@H]7O)CC[C@]6(C)[C@H]5CC[C@@]43C)N2C1 (stereo partly drawn),11.0,-11.9,0.0,7.2*,2.8,17.7
C[C@@H]1O[C@@H](O[C@H]2C[C@@H](O)[C@]3(CO)[C@H]4[C@H](O)C[C@]5(C)[C@@H](C6=CC(=O)OC6)CC[C@]5(O)[C@@H]4CC[C@]3(O)C2)[C@H](O)[C@H](O)[C@H]1O,6.9,102.5*,-0.1,5.7*!,2.5,128.3*
O=c1[nH]c(C2CCNCC2)nc2ccccc12,0.0,-3.8,-0.1,-0.4,/,/
C[C@]12CC[C@H](O)C[C@H]1CC[C@@H]1[C@@H]2C[C@@H](O)[C@]2(C)[C@@H](C3=CC(=O)OC3)CC[C@]12O,-9.4,98.1*,-0.3,5.7*!,-0.1,108.8*
CN1CCN(Cc2ccccc2[N+](=O)[O-])CC1,46.8,9.3,0.0,-0.2,/,/
CC(=O)Nc1ccc([N+](=O)[O-])c(C(F)(F)F)c1,-9.1,2.8,0.0,1.1,/,/
COc1cc(C=C2C(=O)NC(=S)NC2=O)ccc1OC(=O)c1ccc(C)cc1,13.5,1.5,0.1,6.6*,-0.7,2.1
O=c1c2ccccc2nc(/C=C/c2ccccc2)n1-c1ccc(Cl)cc1,-19.5,12.2,0.1,4.9*,-0.1,-5.7
CCCN(CCC)[C@@H]1CCc2c(F)ccc(O)c2C1,11.5,5.9,0.0,8.5*!,-0.5,-7.3
O=C(c1ccccc1Cl)c1cc(Br)ccc1NC(=O)c1nc[nH]c1C(=O)N1CCCCC1,1.9,9.0,0.1,0.7,/,/
CC(C)(C)c1cc(C=C(C#N)C#N)cc(C(C)(C)C)c1O,-5.0,90.7*,0.0,6.4*,0.9,18.3
C=CCN1C(=O)/C(=C/c2ccc(Cl)cc2Cl)C(=O)NC1=S,9.1,3.6,-0.5,9.1*,-0.8,-7.9
c1ccc2c(N3CCNCC3)cccc2c1,-16.4,2.2,-0.1,4.4,/,/
C=CCN1C(=O)/C(=C\c2cc(Cl)c(O)c(OC)c2)C(=O)NC1=S,-7.9,-1.9,-0.1,1.3,/,/
